An excerpt weighted towards active compounds, which were near 4.8% of everything screened.
hcDAF12 agonist: H. contortus DAF-12 activation, primary screen; HEK293 hcDAF-12 lit1-tk-luc reporter, luminescence; 0% DMSO, 100% Δ7-dafachronic acid; activation, % at 6.8 µM; 370,000 compounds, 1.4% hits;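 active means activation above the mean of all tested compounds plus 3 SD, cut at about 5.5% in these data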;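 further: 100% = response to 3 µM Δ7-dafachronic acid high control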
hgDAF-12 ag: activates the H. glycines DAF-12 receptor ligand-binding domain; AID 687014; 370,000 compounds, 1.8% hits; HEK293 GAL4-hgDAF12 UAS-luciferase reporter, agonist luminescence; normalized to butyrate control; activation, % at 6.8 µM;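 active means activation above a cutoff set at the mean of all screened compounds plus 3 SD, cut at about 10% in these data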;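 further: 0% = DMSO wells and 100% = sodium butyrate wells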
ssDAF12 agonist: activators of S. stercoralis DAF-12 nuclear receptor; HEK293 ssDAF-12/GRIP1 lit1-tk-luc reporter, luminescence; % of 3 µM dafachronic acid response; activation, % at 6.8 µM; 370,000 compounds, 1% hits; AID 652126;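 active means activation above the mean over all tested compounds plus 3 SD, cut at about 0.9% in these data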;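 further: 0% = DMSO-only wells and 100% = 3 µM delta7-dafachronic acid wells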
SMARCA2 act: activators of SMARCA2 function; 370,000 compounds, 1% hits; activation, % at 9.1 µM; MG213 cells, MMTV-luciferase reporter, dexamethasone, overnight; AID 652017; in the data active means activation above about 7.8%;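 further: 0% = vehicle wells and 100% = reference activator wells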
DAX1 inh-1: blocks DAX1 repression of SF-1 activated StAR promoter; HEK293T StAR-luciferase reporter, SF-1/DAX-1 repression relief; inhibition, % at 6.8 µM; 370,000 compounds, 1.1% hits; AID 652010;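 active means inhibition above the mean over all tested compounds plus 3 SD, cut at about 3.6% in these data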;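 further: 0% = DAX-1 cells with DMSO and 100% = cells lacking DAX-1 with DMSO; higher inhibition means more luminescence from relief of DAX-1 repression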
DAX1 inh-2: NR0B1 (DAX1) inhibition; P51843; AID 504766; inhibition, % at 6.75 µM; 340,000 compounds, 0.99% hits; HEK293 Gal4-DAX1 luciferase reporter, luminescence;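 active means inhibition above the mean over all tested compounds plus 3 SD, cut at about 4.2% in these data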;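 further: 0% = DAX1-transfected cells with DMSO and 100% = empty-vector control cells with DMSO; inhibition shows as a rise in luminescence from relieved DAX1 repression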
Target sequence (P51843 207-470 limits assumed): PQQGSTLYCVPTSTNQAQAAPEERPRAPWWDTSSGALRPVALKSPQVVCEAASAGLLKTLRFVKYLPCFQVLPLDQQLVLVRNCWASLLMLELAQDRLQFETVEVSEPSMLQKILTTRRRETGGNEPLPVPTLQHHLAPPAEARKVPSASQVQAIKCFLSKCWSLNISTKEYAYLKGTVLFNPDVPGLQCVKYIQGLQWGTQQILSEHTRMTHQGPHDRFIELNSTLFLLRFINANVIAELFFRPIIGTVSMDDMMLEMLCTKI
Active calls of the source: *; . = no result shown.

SMILES	hcDAF12 agonist	hgDAF-12 ag	ssDAF12 agonist	SMARCA2 act	DAX1 inh-1	DAX1 inh-2
CC(C)CN(CCCNC(=O)CN1C(=O)CSc2ccc(S(=O)(=O)N3CCOCC3)cc21)CC(C)C	-1	0	0.9*	2	2	1
COc1ccc2nc(C)cc(SCC(=O)OC(C)C)c2c1	-1	3	-2	4	0	1
N#Cc1c(SCC(=O)Nc2ccccc2)nsc1SCC(=O)Nc1ccccc1	2	3	23*	-3	0	2
Cc1cccc(C)c1CC(=O)N1CCOCC1	0	1	-1	2	-2	2
CN(C)CC(O)c1ccc(C=Cc2ccc(Cl)cc2)cc1 (stereo not given)	5	12*	-1	7	3	6.4*
CC(C)(C)n1nc2c(c1NC(=O)Cc1ccc(Cl)cc1)CS(=O)(=O)C2	0	4	0	-1	-1	0
CCCn1cc(SCC(=O)Nc2cc(C)on2)c2ccccc21	-2	-2	-1	-3	-1	0
Cc1ccc(C2CCN(C(=S)NC3CCCCC3)C2)cc1 (stereo not given)	-1	-2	-1	-2	0	0
COC(=O)c1cc(S(=O)(=O)N2CCOCC2)c(N2CCOCC2)cc1N1CCOCC1	-1	-1	-1	1	1	2
O=c1c2cc(Cl)ccc2nc(-c2ccc(Cl)c(Cl)c2)n1O	4	0	0	-1	0	4.5*
O=c1cc(Br)c(O)c(Br)cc1Br	0	-1	-1	-2	1	1
O=c1c(O)c(-c2ccccc2)oc2ccccc12	-3	7	-1	4	1	4.9*
O=C(CSc1nc2ccc(Cl)cc2[nH]1)c1cccs1	5	5	1.0*	3	1	1
Clc1ccccc1Cn1nnc(-c2ccccc2)n1	0	2	4.3*	2	0	0
COc1ccc(S(=O)(=O)NCC2CCCN(Cc3cccnc3)C2)cc1 (stereo not given)	-1	-3	-2	1	0	4.3*
O=S1(=O)CC2c3ccc(F)cc3CN2CN1C1CCCC1 (stereo not given)	1	-1	1.0*	3	0	.
CC(C(=O)N1CCN(C(=O)c2ccco2)CC1)N1C(=O)NC2(CCCCC2C)C1=O (stereo not given)	-1	0	-1	-1	1	1
CSc1ccccc1NC(=O)COC(=O)c1c[nH]c(=O)[nH]c1=O	0	2	-1	-2	0	5.5*
Cc1ccc(S(=O)(=O)N[C@H](C(=O)Oc2ccc3c(C(F)(F)F)cc(=O)oc3c2)c2ccccc2)cc1	.	.	.	.	.	1
CCCn1c(SCC(=O)Nc2cc(Cl)ccc2OC)n[nH]c1=O	1	-1	-1	0	0	0
Cc1ccc([C@H]2C(C#N)=C(N)Oc3cc(C)oc(=O)c32)o1	0	0	0	-1	0	-1
CCOC(=O)c1cc(-c2ccccc2)n(CCC(=O)O)c1C	-2	5	-1	-3	-1	4.4*
CC(C)Oc1cccc(C2NC(=O)c3ccccc3O2)c1 (stereo not given)	2	2	-1	0	0	4.7*
C/C(=N\OC(=O)Nc1ccccc1)c1ccc(C)cc1	1	4	-1	6	1	5.9*
O=C(CN1CCN(Cc2ccccc2)CC1)N1N=CCC1c1ccccc1 (stereo not given)	-1	2	0	0	1	4.8*
SMILES	hcDAF12 agonist	hgDAF-12 ag	ssDAF12 agonist	SMARCA2 act	DAX1 inh-1	DAX1 inh-2
CC1CCC(NC(=O)C2c3ccccc3C(=O)N2CCCN2CCOCC2)CC1 (stereo not given)	-1	-2	1.0*	0	-1	4.7*
O=C(NCc1ccc(Cl)cc1)c1ccc(N2CCCC2=O)cc1	-2	7	-2	-1	1	1
Cc1nc2sc(C(N)=O)c(N)c2c(C)c1CC(=O)c1ccccc1	0	12*	-1	-1	1	0
COc1ccc(S(=O)(=O)N2CCN(c3cnccn3)CC2)cc1OC	-1	2	-1	-3	0	-2
CCNC(=S)N1CCC(NC(=O)C2CCCCC2)CC1	0	-1	-1	3	0	-1
C[C@H](NC(=O)c1ccco1)C(=O)Nc1cccc([N+](=O)[O-])c1	1	3	-2	-4	0	5.3*
CC(=NNc1cc(C)c2ccccc2n1)c1ccccn1	2	-1	0.9*	1	2	.
CN1CCc2cc3c(c4c2[C@H]1[C@H](O)c1ccccc1-4)OCO3	0	-3	-1	9.3*	0	-1
